Screens deposited in PubChem by several laboratories.
EBI2 antag: antagonists of human EBI2 receptor; inhibition, % at 5 µM; EBI2 beta-arrestin recruitment, luminescence, 7a,25-OHC stimulated; P32249; 360,000 compounds, 0.81% hits; in the data active = inhibition above about 38%;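 note: enzyme fragment complementation signal reports receptor beta-arrestin coupling in cells; 0% = agonist plus DMSO wells and 100% = wells without agonist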
SENP6 inh: inhibitors of human SENP6 protease; Recombinant SENP6 catalytic domain, aminoluciferin luminescence; inhibition, % at 10 µM; Q9GZR1; 330,000 compounds, 1.8% hits;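 active = inhibition above about 50% at the single tested dose, limit read from the data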;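 note: plate controls were DMSO wells with enzyme for no effect and DMSO wells lacking enzyme for full effect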
Target sequence (Q9GZR1 628-1112 limits assumed): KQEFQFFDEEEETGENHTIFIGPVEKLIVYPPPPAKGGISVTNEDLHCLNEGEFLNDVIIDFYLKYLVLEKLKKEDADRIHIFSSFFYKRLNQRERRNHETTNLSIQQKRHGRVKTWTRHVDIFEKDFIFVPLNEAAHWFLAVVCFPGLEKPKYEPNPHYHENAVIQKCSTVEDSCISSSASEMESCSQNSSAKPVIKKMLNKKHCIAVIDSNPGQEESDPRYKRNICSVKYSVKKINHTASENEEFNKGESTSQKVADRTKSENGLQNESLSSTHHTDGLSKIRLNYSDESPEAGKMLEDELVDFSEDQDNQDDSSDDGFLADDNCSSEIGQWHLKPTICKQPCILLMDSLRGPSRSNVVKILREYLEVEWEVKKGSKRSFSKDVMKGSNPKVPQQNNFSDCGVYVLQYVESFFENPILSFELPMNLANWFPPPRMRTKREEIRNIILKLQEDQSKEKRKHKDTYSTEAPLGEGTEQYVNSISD
SENP8 block-1: SENP8 (human) protease inhibition; Q96LD8; inhibition, % at 20 µM; 360,000 compounds, 0.64% hits; recombinant SENP8, Nedd8 substrate fluorescence; in the data active = inhibition mostly above about 40%, no sharp cut-off; inactive = mostly below about 27%
SENP7 block: inhibitors of human SENP7 protease | Q9BQF6 | recombinant SENP7, Z-RLRGG-aminoluciferin luminescence, 40 min | inhibition, % at 5 µM | 330,000 compounds, 1.5% hits | AID 434973;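 active = inhibition above about 50% at the single test dose, limit read from the data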;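 note: plate controls were DMSO with enzyme for no effect and no enzyme buffer wells for full effect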
SENP8 block-2: SENP8 protease inhibition; Q96LD8; purified SENP8, Z-RLRGG-aminoluciferin cleavage, luminescence; inhibition, % at 10 µM; 330,000 compounds, 1.2% hits; in the data active = inhibition above about 50%
AHR activator: activates the human aryl hydrocarbon receptor. AHR-responsive luciferase reporter cells, luminescence. 320,000 compounds, 2.5% hits. activation, % at 5 µM. P35869; in the data active = activation above about 47%;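 note: 0% = vehicle wells and 100% = reference agonist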
EBI2 antag conf: confirmation of human EBI2 receptor antagonists; inhibition, % at 5 µM; AID 651997; EBI2 beta-arrestin luminescence, 7a,25-OHC antagonism; shares compounds with EBI2 antag; 2,400 compounds, 29% hits;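 active = inhibition of at least 50%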
EBI2 agonist: activates EBI2, counter-screen for EBI2 antagonists; shares compounds with EBI2 antag; 2,400 tested, under 10 active; EBI2-expressing cells, agonist mode, luminescence, 60 min; 0% vehicle, 100% 7α,25-dihydroxycholesterol control; activation, % at 5 µM;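 active = activation of at least 50%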
bGal counter: beta-galactosidase inhibition counter-screen. shares compounds with EBI2 antag. purified beta-galactosidase, luminescent Galacton Star, 15 min. inhibition, % at 5 µM. 2,400 compounds, 1% hits. AID 652176;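 active = replicate-average signal at least 3 plate SD below neutral wells, shown as high inhibition, flagging enzyme-inhibiting false positives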;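 note: 0% = DMSO wells with enzyme and 100% = wells lacking enzyme; higher means stronger loss of beta-gal luminescence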
Starred values were filed as active, the others as inactive; nt = no result shown. In the library only some 5% were active in any assay of this set; here they are far more common.

SMILES	EBI2 antag	SENP6 inh	SENP8 block-1	SENP7 block	SENP8 block-2	AHR activator	EBI2 antag conf	EBI2 agonist	bGal counter
O=C1C=C(c2ccc(-c3ccccc3)c(F)c2)C[C@@H](c2ccc(F)cc2)C1	22	-16	3	-13	-9	0	nt	nt	nt
Cc1ccc(CNC(=O)c2ccc(N(C)S(=O)(=O)c3ccccc3)cc2)cc1	83*	-4	17	2	3	4	47	1	2
Cc1ccc(C(=O)NC2CC3CCCC(C2)N3C(=S)NCc2ccco2)cc1 (stereo unspecified)	-1	-14	-11	0	-3	3	nt	nt	nt
O=C(c1cn2ccccc2n1)N1CCCC(Nc2ccc(F)c(F)c2)C1 (stereo unspecified)	-8	-6	11	0	5	3	nt	nt	nt
CN(c1ccc(C(=O)Nc2ccc(Cl)cn2)cc1)S(=O)(=O)c1ccccc1	50*	-2	3	-4	-10	1	56*	0	4
CC(=O)Nc1sc2c(c1C#N)CCCCC2	10	-6	15	5	-4	11	nt	nt	nt
CC(=O)Oc1ccc(Cn2c(C)c(C(=O)NCc3ccc4c(c3)OCCO4)sc2=O)cc1	3	nt	4	nt	nt	nt	nt	nt	nt
Cc1cccc(OCC(=O)N2CCC(c3ccccc3)C2)c1 (stereo unspecified)	46*	-31	8	-2	2	5	44	1	3
COc1cc(/C=C(/C#N)C(=O)Nc2ccc(C)cc2)ccc1Oc1nc(Cl)ncc1F	49*	12	20	-5	-11	13	46	-1	-13
O=C(Nc1cccc(-c2nnc(-c3ccco3)o2)c1)C(c1ccccc1)c1ccccc1	77*	7	-124	-4	-5	-15	43	2	5
COc1ccc(-c2noc(N3CCCC(C(=O)Nc4cc(F)ccc4F)C3)n2)cc1 (stereo unspecified)	7	-2	1	-12	-15	4	nt	nt	nt
CCOc1ccccc1CN(Cc1ccco1)S(=O)(=O)c1ccc(-n2cnnn2)c(OC)c1	49*	nt	13	nt	nt	nt	14	0	7
CCOC(=O)Cn1c(-c2nonc2NC(=O)c2ccccc2F)nc2ccccc21	55*	-20	-307	-11	3	17	45	-1	8
Cc1cc(OCC(=O)N(C)C2CCCCC2)cc(C)c1Cl	79*	-7	-7	2	-13	7	43	0	5
CC1(C)CC(=O)C(N=Nc2ccc(F)cc2)=C(O)C1	8	5	14	0	-7	-1	nt	nt	nt
Cc1[nH]n(-c2ccccc2)c(=O)c1C=NCc1ccco1	nt	-2	nt	8	-4	12	nt	nt	nt
CCn1c(SCC(=O)N/N=C/c2ccc(C)o2)nnc1-c1ccccc1	51*	5	13	5	1	1	25	3	3
CCc1nc2ccc(C(=O)Nc3ccc4c(c3)OCC(=O)N4)cn2c1N(C)Cc1nccn1C	-13	nt	-2	nt	nt	nt	nt	nt	nt
Cc1cc(C(=O)c2ccc3ccccc3c2)c(C)o1	-5	-3	6	3	-5	0	nt	nt	nt
Cc1ccc(C(C)C)c(OCC(=O)N2CCN(c3ncccn3)CC2)c1	48*	-5	-48	2	1	0	44	0	0
CC1CCc2c(sc3ncnc(NCCCOC(C)C)c23)C1 (stereo unspecified)	45*	19	-42	10	4	61*	33	0	1
CCOC(=O)c1ccccc1NC(=O)CSc1nnc(Cc2cccn2C)n1-c1ccc(C)cc1	54*	-9	-1	-7	-13	1	29	-1	-10
O=C(OCc1ccc(Cl)cc1)c1cccnc1Cl	-11	-1	11	-6	-10	-1	nt	nt	nt
CN(Cc1ccccc1)C(=O)c1cc2cc(F)ccc2[nH]1	55*	5	-16	2	9	62*	58*	0	7
